# EP2 modulator: EP2 receptor modulators, cAMP readout, primary screen, cell-based, HTRF cAMP, PGE2 stimulation | Prostaglandin E2 receptor EP2 subtype (Homo sapiens), P43116 | EP2-expressing cells, cAMP HTRF FRET, PGE2 co-stimulation | induction, % at 25 µM | 260,000 tested, 0.83% active | AID 940, 2007;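 active = compounds whose cAMP rise, as percent of the full-agonist control response, exceeds 60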;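 also: rat C6 glioma line stably carrying human EP2 under a CMV promoter; the protocol text gives 20 µM as final concentration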
# Target sequence (P43116 whole entry, looked up): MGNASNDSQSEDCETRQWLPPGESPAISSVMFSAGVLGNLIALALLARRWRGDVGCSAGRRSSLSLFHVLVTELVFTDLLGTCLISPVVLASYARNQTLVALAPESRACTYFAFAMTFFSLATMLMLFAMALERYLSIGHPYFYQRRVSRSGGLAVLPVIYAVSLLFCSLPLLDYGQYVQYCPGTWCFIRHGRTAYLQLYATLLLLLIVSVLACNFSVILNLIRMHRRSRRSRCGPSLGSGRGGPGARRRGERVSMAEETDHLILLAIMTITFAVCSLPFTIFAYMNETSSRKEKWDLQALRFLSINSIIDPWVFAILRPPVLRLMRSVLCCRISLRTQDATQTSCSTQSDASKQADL
# KCC2 mod: KCC2 cotransporter modulators, thallium flux, primary screen, cell-based, HEK293 KCC2, FluoZin-2 fluorescence, MLSMR. Solute carrier family 12 member 5 (Homo sapiens), Q9H2X9. KCC2 cells, thallium flux FluoZin-2 fluorescence. B-score of Tl+ flux slope (higher = more flux/activation; lower = inhibition) at 10 µM. 190,000 tested, 2.2% active. AID 1456, 2008;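 active = thallium flux slope and its plate-corrected score both differing from the plate sample mean at a set confidence after two filtering rounds, in either direction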;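 also: slope of fluorescence scaled to starting intensity during 10 to 20 s after thallium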
# S1P3 antagonist: S1P3 receptor antagonists, primary screen, cell-based | CHO S1P3 NFAT-BLA reporter, FRET fluorescence, antagonist mode | inhibition, % at 4.98 µM | 170,000 tested, 0.27% active | AID 485, 2006;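 active = inhibition above the plate cutoff, the mean inhibition of test wells on that plate plus 3 SD, cut at about 28% in these data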;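 also: cells challenged with S1P at its EC80 of 0.8 µM; blue over green emission ratio from cleaved BLA substrate after 4 h stimulation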
# EP2 antag: human EP2 receptor antagonists, primary screen, TR-FRET cAMP, C6 glioma cells | AID 1422, 2008 | C6 glioma cells expressing human EP2; cells stimulated with saturating PGE2 | 260,000 tested, 0.52% active | inhibition, % at 25 µM | Prostaglandin E2 receptor EP2 subtype (Homo sapiens), P43116;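 active = percent inhibition above 40 after rounding to a whole number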;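 also: rat C6 glioma host cells with rolipram phosphodiesterase inhibitor present; the protocol text gives 20 µM as final concentration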
# Hits are given with their value; - = inactive; . = not tested or not shown. Shown are actives, neighbours in structure and some others; about 3.1% of the full set was active somewhere.
SMILES,EP2 modulator,KCC2 mod,S1P3 antagonist,EP2 antag
CC(C)COn1c(=S)[nH]c2ccccc2c1=O,-,49,.,-
CCc1cc2cccc(C)c2nc1SCC(=O)Nc1cc(OC)ccc1OC,62.7,.,.,-
O=C(c1ccco1)N(Cc1ccco1)c1nc(-c2ccccc2)cs1,77.8,.,.,-
CCc1[nH]c2ccc(C(=O)N3CCC(O)(c4ccccc4C)CC3)cc2c1C,-,.,.,-
CC1=NOC(=O)/C1=C\c1ccc(-c2ccccc2Br)o1,-,-,-,44
Cc1ccc2cc(CN(CCc3ccccc3)C(c3nnnn3C3CCCC3)C(C)C)c(=O)[nH]c2c1 (configuration not stated),-,.,.,-
O=C(COc1ccccc1)NC(=S)N1CCc2ccccc21,-,56.5,-,-
Cc1cc(C)c(S(=O)(=O)N(Cc2cccs2)Cc2cc3cccc(C)c3[nH]c2=O)c(C)c1,-,.,.,-
CCc1nnc(NS(=O)(=O)c2ccc(NC(=S)NC(=O)/C=C/c3ccc(OC)cc3)cc2)s1,-,-,-,104.0
O=C1CCCCCN1C(=O)c1cccc(C(=O)N2CCCCCC2=O)n1,-,.,.,-
O=c1c2c(-c3cccs3)csc2ncn1-c1ccc(Br)cc1,-,-,.,-
O=Cc1cccc(OC(=O)c2ccc(Cl)cc2Cl)c1,63.7,.,.,-
CCOc1ccc(/C(O)=C2\C(=O)C(=O)N(c3cc(C)on3)C2c2ccccc2OC)cc1 (configuration not stated),-,-,-,40.2
Nc1cc(-c2cccs2)nn(CC(=O)N2CCCC3CCCCC32)c1=O (configuration not stated),-,.,.,-
CCN(c1ccccc1)S(=O)(=O)c1ccc(Cl)nc1,-,-,-,-
CC(C)N1CCC(CNC(=O)Cn2nc(C(F)(F)F)c3c2CCCC3)CC1,-,.,.,-
CCOC(=O)c1ccc(NC(=S)Nc2ccccc2)cc1,-,-,-,-
CSC(=S)N/N=C(\C)c1ccccc1,-,143,-,-
Cc1[nH]c2ccccc2c1-c1cc(-c2cc(-c3c(C)[nH]c4ccccc34)on2)no1,-,.,.,47.1
Cc1cc(NC(=O)CCC(=O)N(CC(=O)NC2CCCC2)Cc2ccc(F)cc2)no1,-,-,63,-
COC(=O)C1=C(C)NC(C)=C(C(=O)OC)C1c1ccccc1[N+](=O)[O-],-,17.1,-,-
Oc1ccc(Cl)cc1Cc1cc(Cl)cc(Cc2cc(Cl)ccc2O)c1O,-,.,.,57.7
CCc1ccc2[nH]c(=O)c(CN(CC3CCCO3)C(c3nnnn3Cc3ccco3)C(C)C)cc2c1 (configuration not stated),-,.,.,-
O=C(O)c1cccc(NC2=C(Cl)C(=O)c3ccccc3C2=O)c1,-,-,-,-
Nc1nc(Nc2ccccc2F)nc(NCc2ccccc2)c1[N+](=O)[O-],76.1,-,-,-
SMILES,EP2 modulator,KCC2 mod,S1P3 antagonist,EP2 antag
CC1CCCC(C)N1C(=O)Cn1nc2n(C)c3ccccc3n2c1=O (configuration not stated),-,.,.,-
COCCOC(=O)c1c(C)oc2ccc(OC(=O)c3ccco3)cc12,-,-,-,-
Oc1ccc2ccccc2c1/C=C/c1ccc2c(Br)cc(Br)c(O)c2n1,-,.,.,41.8
CCOC(=O)CNC(=O)c1sc(NC(=O)c2cccc(OC)c2)nc1C,-,.,.,-
O=C(NCc1ccccc1)N1CCCC1c1n[nH]c(Cc2ccc(F)cc2)n1 (configuration not stated),-,.,.,-
CCc1nnc(NS(=O)(=O)c2ccc(NC(=S)NC(=O)c3ccc(Br)cc3)cc2)s1,-,-,-,59.2
CNC[C@@H](O)c1ccc(O)c(O)c1,82.1,.,.,-
CC(=O)C(=Cc1ccc(-c2ccccc2Cl)o1)C(C)=O,-,.,.,-
